RE007 growth inh: less growth of the S. pombe RE007 Vpr strain | S. pombe RE007 Vpr strain, BacTiter-Glo ATP luminescence, 24 h | Potency, µM (highest dose often 92.2 µM), inactives show top-dose activity change, negative = less growth, actives largely listed as inhibitors | 0.21% of 360,000 active | AID 651644; active means well fitted falling curve with a large enough effect; inconclusive means small, poorly fitted or top-dose-only effect; inactive means no such curve, though single readings can be large or run the other way; further: nearly all actives have a fitted effect of over 50% in size
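Fission yeast strain RE007, carrying one chromosomally integrated HIV-1 vpr copy, was seeded at OD 0.01 in PMG+AL medium with 23 nL pinned compound. After 24 h at 30 °C and 99% humidity, viability was read by BacTiter-Glo luminescence.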
Sm TGR block: blocks Schistosoma mansoni thioredoxin glutathione reductase | Potency, µM (top dose mostly 114 µM), inactives show top-dose activity change, negative = inhibition, usual class: inhibitors | purified TGR, DTNB reduction, TNB absorbance 405 nm | 3% of 360,000 active; further: nearly all actives have a fitted effect of over 60% in size
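TGR 20 nM + NADPH 100 uM (dispensed conc.), cpd preinc 15 min RT; start with NADPH (500 uM addition) then DTNB (15 mM addition). Kinetic TNB absorbance, 405 nm filter. Four-parameter Hill fit across titration.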
FMDV inh: antivirals against foot and mouth disease virus; AID 1159524; Potency, µM (top dose mostly 57.9 µM), for the others: top-dose activity change, negative = inhibition, hits mostly inhibitors; FMDV antiviral cell-based qHTS; 1.2% of 410,000 active; calls by dose curve; tested in HEK293T cells; further: read-out not given here; nearly all actives have a fitted effect of over 45% in size
HCV inhibitor: HCV inhibition | 3.4% of 340,000 active | AID 651820 | Huh7.5.1 HCVcc-Cre infection, luciferase reporter, 44 h | Potency, µM (highest dose often 41.8 µM), without a hit: at the top dose activity change, negative = inhibition, usual class: inhibitors
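Luciferase read-out (15 sec integration) after a 15 min room-temperature substrate step quantifies HCVcc-Cre infection. Cells, 1,000 per well, had compound added 4 h post-plating, then virus at ~0.5 moi, and were cultured 44 h.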
Marburg entry inh: inhibitors of Marburg virus binding or cell entry; Marburg virus pseudotyped entry inhibition, cell reporter; Potency, µM (doses to about 37.8 µM), without a hit: top-dose activity change, negative = inhibition, usual class: inhibitors; 1.8% of 300,000 active; AID 540276; calls by dose curve; tested in HEK293 cells
LASV entry inh: Lassa virus entry inhibition; AID 540256; Potency, µM (top dose mostly 37.9 µM), without a hit: top-dose activity change, negative = inhibition, usual class: inhibitors; Lassa virus pseudotype entry inhibition, cell reporter; 1.2% of 300,000 active; calls by dose curve; tested in HEK293 cells; further: nearly all actives have a fitted effect of over 50% in size
Numbers without * were called inactive; ? = inconclusive; · = no result shown; [ ] = another dose, or the depositor's remark. Sampled rows, rich in hits. Any-hit rate of the full collection: about 7.2%. Unless noted, the call rests on the fitted dose curve; in most records, active means well fitted curve in the direction sought with a large enough effect; inconclusive means small, poorly fitted or top-dose-only effect, or another doubt; inactive means no such curve, though single readings can be large; an effect the other way counts as inactive or inconclusive. On the % scale 0 is the no-effect control and ±100 the full control effect; potency means the concentration at half of the fitted maximal effect.

SMILES	RE007 growth inh	Sm TGR block	FMDV inh	HCV inhibitor	Marburg entry inh	LASV entry inh
Cc1nc(N2CCOCC2)[nH]c(=O)c1C(O)C(Cl)(Cl)Cl (centres undefined)	0%	45µM*	-18%	-2%	3%	·
COC(=O)C1=C(C)N=c2s/c(=C3\C(=O)Nc4ccccc43)c(=O)n2C1c1ccccc1 (centres undefined)	·	50µM*	·	-27%	·	·
C=CCN=c1scc(C)n1/N=C/c1ccc(O)c(O)c1	-13%	?	77%	11µM*	·	·
CCc1ccc(OC(=O)CSc2nnc(-c3ccc(OC)c(OC)c3)o2)cc1	·	-11%	2%	·	-3%[46.1 µM]	6%[46.1 µM]
O=C1OCC2OC(O)C(O)C(O)C2OC(=O)c2cc(O)c(O)c(O)c2-c2c(O)c(O)c3oc(=O)c4c(c(O)c(O)c5oc(=O)c2c3c54)-c2c1cc(O)c(O)c2O (centres undefined)	·	16µM*	·	·	·	·
O=C(c1cc(COc2cccc(C(F)(F)F)c2)on1)N1CCC(c2ccncc2)CC1	-18%	-21%	-2%	?	·	·
COc1ccc(OC)c2[nH]c(=O)c(CCNC(=O)c3ccc(S(=O)(=O)N4CCCC4)cc3)cc12	13%	9%	?	11µM*	?	-23%
CN(C)CCCn1c(-c2nonc2N)nc2cnccc21	·	·	·	·	·	4%
Cc1ccccc1Nc1nc(N)nc(COC(=O)CC2CC3CCC2C3)n1 (centres undefined)	12%	-14%	-11%	4%	14µM*	?
COCCCNC(=O)C(Cc1ccccc1)NS(=O)(=O)c1ccc2c(c1)c(=O)n(C)c(=O)n2C (centres undefined)	?	0%	-14%	7%	0%	-6%
COc1cc(NC(=S)NC(=O)c2ccccc2C)ccc1NC(=O)c1cccs1	1%	4%	-12%	2µM*	-17%	0%
Cc1nc(C)c(-c2ccc(SCC(=O)Nc3ccc(F)c(F)c3)nn2)s1	·	0%	-2%	·	·	-28%[46.1 µM]
O=C(Nc1cccc(S(=O)(=O)Nc2ccc(Cl)cc2)c1)c1ccc(Cl)nc1	11%	-9%	-25%	1.6µM*	?	?
Cc1nc(-c2ccccc2)sc1-c1ccc(SCC(=O)NCc2ccccc2Cl)nn1	·	9%	-17%	·	·	13%[46.1 µM]
CCC(C)(C)NC(=O)C(c1ccc(F)cc1)N(Cc1ccccc1)C(=O)c1cnccn1 (centres undefined)	-11%	-1%	-5%	1.4µM*	-22%	9%[46.1 µM]
O=C(Nc1ccc(OC(F)F)c(Cl)c1)Nc1ccc2c(c1)OCO2	2%	-7%	-9%	18µM*	-3%	-25%
COCCN1CCn2c(nc3cc(NC(=O)Cn4nc(C)c5ccccc5c4=O)ccc32)C1	10%	25µM*	-9%	20%	10%[46.1 µM]	-1%
CCOC(=O)c1ccc(NC(=O)CC2C(=O)OCCN2CC)cc1 (centres undefined)	5µM*	22µM*	-10%	10%	?	3%[46.1 µM]
C=CCC1(CC=C)CCCN1C(=O)c1cc(COc2cncc(Cl)c2)on1	·	6%	·	·	·	·
CC1CCN(S(=O)(=O)c2ccc3c(c2)c(=O)c(C(=O)NCc2ccc(Cl)cc2)cn3C)CC1	·	-4%	3%	·	18%[46.1 µM]	6%[46.1 µM]
Cc1cccc(N2CCN(C(=O)c3ccc(S(=O)(=O)N(C)c4ccccc4)cc3)CC2)c1C	-2%	·	?	?	?	4.5µM*
CCOC(=O)CN1C(=O)CC(C[C@@H](O)C2C[C@@H](C)C[C@H](C)C2=O)CC1=O (some centres undefined)	·	·	-15%	·	·	·
Cc1ccc(-n2cc(CNCCCn3cccn3)c(-c3cccc(C)c3)n2)cc1	5%	-11%	-29%	-2%	?	?
O=C(NCc1ccccc1Cl)C(=O)NCC(c1cccs1)S(=O)(=O)c1cccs1 (centres undefined)	·	?	-19%	·	·	?
CC(C)c1nn2c(=O)cc(COC(=O)c3ccc(NC(=O)CCc4ccccc4)cc3)nc2s1	·	2%	-7%	·	·	27%[46.1 µM]
Cc1c(C)c2c(cc(C)c3c(-c4ccc(Br)cc4)coc32)oc1=O	·	5%	-6%	·	-22%[46.1 µM]	15%[46.1 µM]
COc1cc(=O)n2c(c1C(=O)N(C)Cc1nonc1C)CCN(Cc1c(F)cccc1F)CC2	·	·	-3%	·	·	·
CCCOc1ccc(C(=O)Nc2ccc3c(c2)OCO3)cc1	6%	-7%	38%	?	·	·

Assay outcomes: PubChem, National Center for Advancing Translational Sciences (NCATS)
